Source: PubChem BioAssay (NCATS)
Records with an inconclusive call do not appear. The source made the active and inactive calls. Unless noted, the call rests on the fitted dose curve; in most records, active means well fitted curve in the direction sought with a large enough effect; inconclusive means small, poorly fitted or top-dose-only effect, or another doubt; inactive means no such curve, though single readings can be large; an effect the other way counts as inactive or inconclusive.

Legend:
[1] = target: Tumor susceptibility gene 101 protein (Homo sapiens) (UniProt Q99816); assay: qHTS Validation Assay for Iinhibitors of HIV-1 Budding by Blocking the Interaction of PTAP/TSG101 (AID 485342; calls by dose curve; further: 0% is about no effect)
Sequence of Tumor susceptibility gene 101 protein (Homo sapiens) (Q99816 whole entry, looked up, the tested form may be a part): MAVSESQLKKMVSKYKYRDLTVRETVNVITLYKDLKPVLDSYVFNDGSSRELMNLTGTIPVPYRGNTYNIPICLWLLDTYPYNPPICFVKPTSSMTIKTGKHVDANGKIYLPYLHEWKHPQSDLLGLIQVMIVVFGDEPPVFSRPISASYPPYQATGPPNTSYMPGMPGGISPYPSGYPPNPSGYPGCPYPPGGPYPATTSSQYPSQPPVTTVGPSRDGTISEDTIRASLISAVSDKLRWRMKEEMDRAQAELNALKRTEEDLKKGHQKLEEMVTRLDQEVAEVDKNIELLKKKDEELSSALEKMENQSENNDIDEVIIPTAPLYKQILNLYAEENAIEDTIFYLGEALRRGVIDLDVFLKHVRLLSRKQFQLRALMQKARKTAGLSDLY
How it was run: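 Fluorescence anisotropy measured PTAP-Tsg101 interaction. Final concentrations were 10 uM protein domain and 50 nM labeled peptide, equilibrated 20 min at room temperature.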

[2] = qHTS Validation Assay to Find Inhibitors of Chronic Active B-Cell Receptor Signaling (AID 485345; active means well fitted curve in the direction sought with a large enough effect in the main read-out, with a control signal flat, not every such curve was filed as active;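 further: 0% = untreated basal cells and 100% = 10 µM MG-132 proteasome inhibitor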)
How it was run: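 TMD8 ABC-DLBCL cells stably carrying doxycycline-inducible IkappaBalpha–green luciferase fusion plus unfused red luciferase; compounds 46 uM to 3 nM, 4 h at 37C with doxycycline. Corrected green/red luminescence ratio normalized to 10 uM MG-132 and basal cell wells; curves fitted.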

[3] = target: Beta-2 adrenergic receptor (Homo sapiens) (UniProt P07550); assay: qHTS validation assay of beta-arrestin-biased ligands of beta2-adrenergic receptor (AID 485366); further: 0% is about no effect
Sequence of Beta-2 adrenergic receptor (Homo sapiens) (P07550 whole entry, looked up): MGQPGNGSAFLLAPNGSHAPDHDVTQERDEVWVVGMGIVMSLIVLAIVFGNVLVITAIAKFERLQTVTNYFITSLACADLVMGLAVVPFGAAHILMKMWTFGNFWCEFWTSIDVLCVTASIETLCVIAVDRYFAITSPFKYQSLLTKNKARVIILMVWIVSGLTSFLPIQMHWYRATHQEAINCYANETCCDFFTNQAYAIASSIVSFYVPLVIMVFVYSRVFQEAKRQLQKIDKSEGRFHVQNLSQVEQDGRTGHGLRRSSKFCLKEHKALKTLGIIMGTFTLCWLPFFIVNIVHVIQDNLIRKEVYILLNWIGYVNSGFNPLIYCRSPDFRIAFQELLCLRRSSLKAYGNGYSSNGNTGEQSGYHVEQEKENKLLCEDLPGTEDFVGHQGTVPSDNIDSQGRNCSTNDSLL
How it was run: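 Agonism was measured as beta-arrestin recruitment to recombinant beta2-AR, releasing tTA to drive luciferase. Cells were exposed for 18 hr at 37 degrees C to a series up to 46 microM. %Activity from corrected luminescence gave concentration-response curves.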

[4] = Quantitative high throughput screen for delayed death inhibitors of the malarial parasite plastid, 48 hour incubation (AID 488752); further: on the % scale 0 is the no-effect control and ±100 the full control effect; nearly all actives have a fitted effect of over 65% in size
How it was run: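 First, compound was pinned into RPMI 1640 medium containing 0.5% Albumax. Next, reporter-parasite-infected erythrocytes were added to 2% hematocrit and 0.1% parasitemia. After 48 h at 37 C under 5% CO2, luciferase detection reagent was added and luminescence read.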

[5] = target: Thioredoxin reductase 1, cytoplasmic (Rattus norvegicus) (UniProt O89049); assay: qHTS Assay for Substrates of Mammalian Selenoprotein Thioredoxin Reductase 1 (TrxR1) (AID 488772);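 further: series mostly up to about 57 µM; 0% is about no effect; a drop in NADPH fluorescence below the no-compound background marks a TrxR1 substrate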
Sequence of Thioredoxin reductase 1, cytoplasmic (Rattus norvegicus) (O89049 whole entry, looked up): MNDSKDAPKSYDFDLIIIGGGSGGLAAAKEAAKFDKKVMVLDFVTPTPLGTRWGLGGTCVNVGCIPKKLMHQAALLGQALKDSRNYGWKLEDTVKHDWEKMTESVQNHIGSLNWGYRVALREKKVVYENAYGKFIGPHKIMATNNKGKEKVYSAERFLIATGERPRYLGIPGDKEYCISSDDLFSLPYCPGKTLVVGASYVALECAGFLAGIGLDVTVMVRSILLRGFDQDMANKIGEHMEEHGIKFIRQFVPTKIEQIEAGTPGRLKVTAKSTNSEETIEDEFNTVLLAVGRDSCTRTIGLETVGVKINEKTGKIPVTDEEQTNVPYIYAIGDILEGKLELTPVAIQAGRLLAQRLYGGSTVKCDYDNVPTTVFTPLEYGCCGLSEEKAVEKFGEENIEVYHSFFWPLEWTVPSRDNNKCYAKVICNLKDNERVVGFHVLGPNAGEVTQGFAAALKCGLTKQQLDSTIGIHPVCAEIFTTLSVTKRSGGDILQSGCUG
How it was run: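 In this dual-purpose format, potential substrates are identified from the first fluorescence read after selenite addition, not from the 8-minute delta. Rat enzyme is preincubated with NADPH and then with compound at ~22 deg C.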

[6] = target: Thioredoxin reductase 1, cytoplasmic (Rattus norvegicus) (UniProt O89049); assay: qHTS Assay for Inhibitors of Mammalian Selenoprotein Thioredoxin Reductase 1 (TrxR1) (AID 488773); conditions: Potency: inhibition;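 further: drop in NADPH fluorescence over an 8 min run after selenite addition; series mostly up to about 57 µM; on the % scale 0 is the no-effect control and ±100 the full control effect; nearly all actives have a fitted effect of over 40% in size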
How it was run: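 Inhibition is scored from the loss of NADPH fluorescence between first and last reads of an 8-min kinetic run. Selenite (400 uM) was the substrate, added after 15 min compound preincubation at room temperature.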

[7] = target: Flap endonuclease 1 (Homo sapiens) (UniProt P39748); assay: qHTS Validation Assay for the Inhibitors of Human Flap endonuclease 1 (FEN1) (AID 488816); further: on the % scale 0 is the no-effect control and ±100 the full control effect
How it was run: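 Enzyme reagent 10 nM; cpds pinned; 15 min RT preinc.; substrate 50 nM final; reads t=0 and 15 min; no-enzyme buffer wells as neg. control; normalized data, 4-parameter Hill fit.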

[8] = target: M-phase phosphoprotein 8 (Homo sapiens) (UniProt Q99549); assay: qHTS Validation Assay for Inhibitors for MPP8 Chromodomain Interactions with Methylated Histone Tails (AID 488949);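 further: AlphaScreen signal from MPP8 chromodomain bound to biotinylated H3K9me3 peptide; top concentration of the series differs between compounds; on the % scale 0 is the no-effect control and ±100 the full control effect; nearly all actives have a fitted effect of over 55% in size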
Sequence of M-phase phosphoprotein 8 (Homo sapiens) (Q99549 whole entry, looked up): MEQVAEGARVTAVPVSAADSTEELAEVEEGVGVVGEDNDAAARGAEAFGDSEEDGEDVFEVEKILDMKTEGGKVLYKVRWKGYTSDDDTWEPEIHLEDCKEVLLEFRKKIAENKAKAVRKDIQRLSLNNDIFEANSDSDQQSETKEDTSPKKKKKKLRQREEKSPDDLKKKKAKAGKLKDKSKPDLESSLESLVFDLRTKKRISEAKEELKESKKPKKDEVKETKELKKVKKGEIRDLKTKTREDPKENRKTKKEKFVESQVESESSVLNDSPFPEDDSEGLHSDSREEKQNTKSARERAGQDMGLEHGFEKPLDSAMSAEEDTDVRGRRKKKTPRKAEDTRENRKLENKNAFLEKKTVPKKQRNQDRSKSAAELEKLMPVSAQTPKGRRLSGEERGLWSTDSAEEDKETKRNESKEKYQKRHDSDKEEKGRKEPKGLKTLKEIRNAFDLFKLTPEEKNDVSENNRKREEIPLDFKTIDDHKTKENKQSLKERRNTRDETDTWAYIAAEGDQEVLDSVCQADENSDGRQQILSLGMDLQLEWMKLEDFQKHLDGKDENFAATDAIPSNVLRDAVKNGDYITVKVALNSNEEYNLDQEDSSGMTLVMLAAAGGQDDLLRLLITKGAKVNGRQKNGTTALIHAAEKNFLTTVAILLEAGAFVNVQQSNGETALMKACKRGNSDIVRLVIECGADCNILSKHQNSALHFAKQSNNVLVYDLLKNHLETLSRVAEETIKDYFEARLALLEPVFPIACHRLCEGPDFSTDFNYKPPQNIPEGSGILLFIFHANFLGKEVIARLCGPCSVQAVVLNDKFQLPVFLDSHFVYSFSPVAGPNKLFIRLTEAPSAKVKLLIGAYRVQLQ
How it was run: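 Disruption of the preformed MPP8–trimethyl-H3K9 peptide complex (both 50 nM, 30 min, RT) is measured after 30 min compound exposure, using AlphaScreen proximity beads; aurintricarboxylic acid titration serves as plate control.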

[9] = target: Chromobox protein homolog 1 (Homo sapiens) (UniProt P83916); assay: qHTS Validation Assay for Inhibitors of HP1-beta Chromodomain Interactions with Methylated Histone Tails (AID 488953);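 further: loss of AlphaScreen luminescence from HP1-beta binding biotinylated H3K9me3 peptide; series mostly up to about 110 µM; on the % scale 0 is the no-effect control and ±100 the full control effect; nearly all actives have a fitted effect of over 50% in size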
Sequence of Chromobox protein homolog 1 (Homo sapiens) (P83916 whole entry, looked up): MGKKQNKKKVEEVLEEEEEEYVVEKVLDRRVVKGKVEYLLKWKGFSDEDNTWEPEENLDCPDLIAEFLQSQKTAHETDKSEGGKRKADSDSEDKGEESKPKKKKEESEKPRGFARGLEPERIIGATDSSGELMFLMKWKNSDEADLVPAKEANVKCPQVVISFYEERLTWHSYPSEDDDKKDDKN
How it was run: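 Disruption of preformed HP1-beta:H3K9me3 peptide complexes (both 50 nM, PBS pH 7.4 with 0.01% Tween-20) is measured by AlphaScreen after 30 min compound exposure at room temperature, using streptavidin donor and nickel chelate acceptor beads at 10 ug/mL final.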

[10] = target: Transient receptor potential cation channel subfamily V member 1 (Homo sapiens) (UniProt Q8NER1); assay: HTS Assay for Compounds that Act as Enhancers of the Vanilloid Receptor 1 (AID 488979); further: 0% is about no effect
How it was run: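 TRPV1 cells loaded with Fluo-8 calcium dye; compound added and Ca2+ signal (ex 480/em 520 nm) followed 3 min, then capsaicin at EC20 added and read 2 more min to detect enhancement.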

[11] = target: Thyrotropin receptor (Homo sapiens) (UniProt P16473); assay: qHTS Assay for Antagonists of the Thyroid Stimulating Hormone Receptor (AID 488980); further: series mostly up to about 58 µM; 0% is about no effect
How it was run: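 Cells expressing human TSHR (HEK293) are dispensed in HBSS/HEPES containing 70 uM RO 20-1724, compound is added, then TSH at EC80 (4 nM final). Antibody in lysis buffer follows, 30 minutes at room temperature before HTRF detection.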

[12] = target: D(1A) dopamine receptor (Homo sapiens) (UniProt P21728); assay: HTS Assay for Allosteric Agonists of the Human D1 Dopamine Receptor: Primary Screen for Agonists (AID 488981); further: 0% is about no effect
Sequence of D(1A) dopamine receptor (Homo sapiens) (P21728 whole entry, looked up): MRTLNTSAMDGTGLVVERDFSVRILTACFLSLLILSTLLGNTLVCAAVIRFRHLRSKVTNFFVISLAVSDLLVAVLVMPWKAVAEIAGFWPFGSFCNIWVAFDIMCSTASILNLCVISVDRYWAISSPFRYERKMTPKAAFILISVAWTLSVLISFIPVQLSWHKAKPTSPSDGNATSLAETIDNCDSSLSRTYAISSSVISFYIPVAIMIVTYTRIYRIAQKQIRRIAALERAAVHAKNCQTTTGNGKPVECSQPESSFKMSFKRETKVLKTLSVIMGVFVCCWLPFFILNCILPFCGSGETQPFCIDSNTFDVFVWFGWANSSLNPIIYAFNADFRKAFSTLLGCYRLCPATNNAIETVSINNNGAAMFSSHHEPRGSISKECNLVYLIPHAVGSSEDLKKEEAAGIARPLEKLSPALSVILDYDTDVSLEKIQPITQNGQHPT
How it was run: (§1)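 Tetracycline-induced HEK293 Trex D1 cells with forced coupling to calcium, loaded with no-wash calcium dye; kinetic fluorescence read 180 s after compound addition for agonism, then a further 180 s after an EC20 dopamine challenge for potentiation.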

[13] = target: D(1A) dopamine receptor (Homo sapiens) (UniProt P21728); assay: HTS Assay for Allosteric Agonists of the Human D1 Dopamine Receptor: Primary Screen for Potentiators (AID 488982); further: 0% is about no effect
How it was run: as §1

[14] = target: D(1A) dopamine receptor (Homo sapiens) (UniProt P21728); assay: HTS Assay for Allosteric Agonists of the Human D1 Dopamine Receptor: Primary Screen for Antagonists (AID 488983);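 further: calcium flux response to an EC80 dopamine challenge measured with no-wash dye; on the % scale 0 is the no-effect control and ±100 the full control effect; nearly all actives have a fitted effect of over 65% in size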
How it was run: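 Kinetic fluorescence at 1 cycle/sec tracked intracellular calcium in force-coupled, tetracycline-inducible HEK293 T-REx D1 cells. Loss of response to an EC80 dopamine dose, given 180 s after compound, marked antagonists.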

[15] = Validation screen for small molecules that induce genotoxicity in human embryonic kidney (HEK293T) cells expressing luciferase-tagged ELG1 (AID 493106); further: 0% is about no effect
How it was run: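 Cells were dispensed at 2,000 per well, then 23 nL compound or DMSO was pinned in. After 16 hr at 37 °C and 5% CO2, ONE-Glo reagent was added. Luciferase activity was measured following 30 min at room temperature.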

[16] = target: ATPase family AAA domain-containing protein 5 (Homo sapiens) (UniProt Q96QE3); assay: Validation screen for small molecules that inhibit ELG1-dependent DNA repair in human embryonic kidney (HEK293T) cells expressing luciferase-tagged ELG1 (AID 493107);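 further: cells co-treated with the DNA-damaging agent 5-fluorouridine alongside compound; series mostly up to about 46 µM; on the % scale 0 is the no-effect control and ±100 the full control effect; inhibitors lower the ELG1-luciferase luminescence signal; nearly all actives have a fitted effect of over 70% in size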
Sequence of ATPase family AAA domain-containing protein 5 (Homo sapiens) (Q96QE3 whole entry, looked up, the tested form may be a part): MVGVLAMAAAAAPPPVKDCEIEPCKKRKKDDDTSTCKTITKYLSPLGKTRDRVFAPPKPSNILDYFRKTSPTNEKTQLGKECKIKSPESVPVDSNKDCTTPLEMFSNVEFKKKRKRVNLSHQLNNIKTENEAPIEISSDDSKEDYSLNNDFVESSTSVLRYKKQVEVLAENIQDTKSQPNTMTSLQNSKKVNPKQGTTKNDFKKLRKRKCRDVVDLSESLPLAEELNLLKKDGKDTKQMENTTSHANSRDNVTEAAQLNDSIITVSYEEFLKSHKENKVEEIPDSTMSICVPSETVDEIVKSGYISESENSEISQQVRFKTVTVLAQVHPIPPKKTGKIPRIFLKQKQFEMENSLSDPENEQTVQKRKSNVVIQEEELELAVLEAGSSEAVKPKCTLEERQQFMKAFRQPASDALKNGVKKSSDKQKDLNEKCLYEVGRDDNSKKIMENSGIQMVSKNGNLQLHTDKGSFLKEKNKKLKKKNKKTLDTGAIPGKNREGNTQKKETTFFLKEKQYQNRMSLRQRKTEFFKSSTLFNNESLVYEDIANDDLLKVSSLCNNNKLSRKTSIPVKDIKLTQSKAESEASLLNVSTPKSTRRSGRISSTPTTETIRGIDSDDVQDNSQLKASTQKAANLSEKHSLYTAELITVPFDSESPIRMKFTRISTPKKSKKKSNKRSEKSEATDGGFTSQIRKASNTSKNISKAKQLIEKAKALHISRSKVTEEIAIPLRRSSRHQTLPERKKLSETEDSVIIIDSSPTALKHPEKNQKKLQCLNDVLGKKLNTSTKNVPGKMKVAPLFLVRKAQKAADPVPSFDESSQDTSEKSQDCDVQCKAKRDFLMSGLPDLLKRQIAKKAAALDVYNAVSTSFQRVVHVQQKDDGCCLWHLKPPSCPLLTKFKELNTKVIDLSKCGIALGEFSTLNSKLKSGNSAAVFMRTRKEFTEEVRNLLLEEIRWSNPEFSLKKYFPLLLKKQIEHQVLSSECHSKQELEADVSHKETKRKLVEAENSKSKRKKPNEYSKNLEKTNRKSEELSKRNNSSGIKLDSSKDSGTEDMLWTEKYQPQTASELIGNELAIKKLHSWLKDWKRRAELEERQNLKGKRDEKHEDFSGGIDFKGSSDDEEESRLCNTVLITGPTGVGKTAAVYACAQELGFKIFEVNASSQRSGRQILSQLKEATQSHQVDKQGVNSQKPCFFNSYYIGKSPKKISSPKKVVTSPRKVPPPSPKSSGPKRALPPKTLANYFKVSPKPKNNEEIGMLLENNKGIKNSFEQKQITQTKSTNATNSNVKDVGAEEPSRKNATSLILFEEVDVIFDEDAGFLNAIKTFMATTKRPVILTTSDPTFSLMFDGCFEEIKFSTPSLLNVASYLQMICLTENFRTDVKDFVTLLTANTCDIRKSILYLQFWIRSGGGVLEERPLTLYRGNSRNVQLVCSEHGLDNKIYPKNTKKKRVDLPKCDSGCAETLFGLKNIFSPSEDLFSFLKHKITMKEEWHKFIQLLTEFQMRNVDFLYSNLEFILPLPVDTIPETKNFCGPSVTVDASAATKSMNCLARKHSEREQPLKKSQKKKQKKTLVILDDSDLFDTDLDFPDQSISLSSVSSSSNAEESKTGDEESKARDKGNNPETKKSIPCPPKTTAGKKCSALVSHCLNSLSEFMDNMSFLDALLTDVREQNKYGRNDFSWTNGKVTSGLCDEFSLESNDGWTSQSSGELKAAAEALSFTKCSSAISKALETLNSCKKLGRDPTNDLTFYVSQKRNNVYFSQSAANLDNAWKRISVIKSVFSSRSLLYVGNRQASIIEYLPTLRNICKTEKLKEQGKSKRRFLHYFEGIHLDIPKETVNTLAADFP
How it was run: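 Cells are dispensed in 1536-well format, then 5-fluorouridine and compound are pinned in. After a 16 hr incubation at 37 °C and 5% CO2, ONE-Glo is added and luciferase measured on a CCD imager.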

[17] = target: Thyrotropin-releasing hormone receptor (Homo sapiens) (UniProt P34981); assay: qHTS for Small Molecule Agonists and Allosteric Enhancers of Human TRH Receptor: Validation Screen for Agonists (AID 493127;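 active means calcium activation more than 3 SD above the typical response in the agonist read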;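 further: intracellular calcium rise by fluo-8 fluorescence before TRH EC20 addition; 0% is about no effect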); conditions: TRH receptor agonist cell assay; at 2 µM; active compounds read high
Sequence of Thyrotropin-releasing hormone receptor (Homo sapiens) (P34981 whole entry, looked up): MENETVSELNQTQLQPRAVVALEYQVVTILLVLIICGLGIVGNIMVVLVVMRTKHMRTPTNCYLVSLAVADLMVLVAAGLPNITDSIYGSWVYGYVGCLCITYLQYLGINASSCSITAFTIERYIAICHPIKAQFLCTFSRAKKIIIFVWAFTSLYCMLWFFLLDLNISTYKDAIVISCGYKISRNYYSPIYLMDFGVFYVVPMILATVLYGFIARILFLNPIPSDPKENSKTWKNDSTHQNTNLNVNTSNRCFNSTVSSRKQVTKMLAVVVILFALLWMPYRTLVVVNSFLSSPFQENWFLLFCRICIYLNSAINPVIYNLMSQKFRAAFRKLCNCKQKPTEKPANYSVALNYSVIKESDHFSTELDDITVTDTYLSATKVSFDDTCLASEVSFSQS
How it was run: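 Compounds are added by online pintool to dye-loaded TRHR cells while fluorescence is recorded every second. A rise in calcium signal during the agonist read marks activation; a later 10 nM TRH addition (EC20) serves the separate enhancer mode.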

[18] = Nrf2 qHTS screen for inhibitors: Validation (AID 493153; active means well fitted inhibition curve with a large enough effect in the main read-out, with a control signal flat, not every such curve was filed as active;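 further: A549 cells with ARE-driven firefly luciferase reporter reporting Nrf2 activity; series mostly up to about 46 µM; % of control where 0% means no effect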); conditions: Potency: luciferase luminescence; viability change: measured here: cytotoxicity max response
How it was run: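 A549 ARE_Fluc, 5% FBS OPTI-MEM; cpd titration, 18-24 h, 37°C/5% CO2. Read 1: CellTiter-Fluor (Ex 405/Em 525), cytotox. Read 2: luciferase lum, Nrf2 activity.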

O=[N+]([O-])c1ccc(O[C@@H]2O[C@H](CO)[C@@H](O)[C@H](O)[C@H]2F)c([N+](=O)[O-])c1
inactive: outcome [1] | outcome [2] | outcome [3] | Potency [4] | outcome [5] | Potency [6] | Potency [7] | Potency [8] | Potency [9] | outcome [10] | outcome [11] | outcome [12] | Potency [13] | outcome [14] | outcome [15] | Potency [16] | activation [17] 1.06% | Potency [18]
